Consider 7 compounds from PubChem BioAssay (NCI).

This is part of a sample that, as a whole, favours compounds with a hit. Of some 83,000 tested, about 20% had one in any assay.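 Each cell line was grown in a 96-well plate and treated with one concentration of compound for 48 hours. Values below 10 were considered active.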 A number with no mark means an inactive call. Calls of active or inactive are those of the source.

Holding throughout (test): NCI-60 one-dose screen, 48 h (100 = growth as untreated, 0 = no growth, -100 = all killed)
What all share (conditions): 10 µM unless noted

Test [1] concerns NCI-H23 lung.
The subject of test [2] is NCI-H226 lung.
The test system of test [3] is NCI-H322M lung.
In test [4] the test system is HOP-62 NSCLC.
Test [5] deals with NCI-H460 lung.
Test [6] concerns HOP-92 NSCLC.
For test [7], the system named is NCI-H522 lung.
For test [8], the system named is A549/ATCC NSCLC.
The test system of test [9] is 786-0 renal.
Test [10] deals with COLO 205 colon.
The subject of test [11] is DU-145 prostate.
The subject of test [12] is K-562 leukemia.
Test [13] relates to MALME-3M melanoma.
The subject of test [14] is MDA-MB-231 breast.
For test [15], the system named is RXF 393 renal.
For test [16], the system named is SF-268 CNS.
Test [17] deals with SF-295 CNS.
The test system of test [18] is SF-539 CNS.
For test [19], the system named is UACC-257 melanoma.
For test [20], the system named is M14 melanoma.

`COc1ccc(S(=O)(=O)n2c3ccccc3n3ncc(-c4nnc(C)o4)c23)cc1`: the growth was 31.7% in test [1]; 55.7% in test [2]; 49% in test [3]; 37.3% in test [4]; 14.2% in test [5]; 66% in test [6]. Besides, the growth in [7] is 31.2%; in test [8], 27.4%; in [9] it was 42.7%; in test [10], 7.03% (active); in test [11] it was 22.8%; in [12] it was 15.4%. Also, the growth is 66.9% in test [13]; 30.1% in [14]; -22.2% (active) in test [15]; 53% in test [16]; 6.74% (active) in test [17]; -1.67% (active) in test [18]. In addition, the growth in test [19] was 84.1%; in test [20] it was 15.4%.

With `COc1cccc(-c2nc(-c3ccc(NS(=O)(=O)c4ccccc4)cc3)[nH]c2-c2ccnc(Br)c2)c1`, the growth in test [1] was 25.8%; in [2] it was 37.3%; in [3] it was 32.4%; in test [4], 26.5%; in test [5], 16.7%; in [6], 24.5%. In addition, the growth in test [7] is 20.7%; in test [8], 29%; in test [9], 20%; in test [10], 35.5%; in [11], 44.3%; in [12] it was 5.37% (active). Further, the growth in test [13] was 40.2%; in test [14], 30.1%; in test [15], -24.5% (active); in test [16] it was 31.4%; in test [17] it was 3.83% (active); in test [18] it was 36.6%. The growth in test [19] is 48.7%; in test [20] it was 27.1%.

On to `CCCCCCNC(=O)Oc1ccc(/C(=C(\C)c2ccc(Cl)cc2)c2ccc(OCCCN(C)C)cc2)cc1`, for which the growth in test [1] is 80.5%; in test [2], 110%; in test [3], 81.7%; in [4], 97%; in test [5], 32.7%; in test [6], 58.6%. Besides, the growth is 83.7% in test [7]; 63.5% in test [8]; 56.8% in [9]; 23.8% in [10]; 84.9% in test [11]; -28.4% (active) in [12]. The growth is 68.6% in test [13]; 79.2% in test [14]; 80.1% in [15]; 77% in test [16]; 97.5% in [17]; 87.9% in test [18]. Further, the growth in test [19] is 60%; in [20], 76.7%.

For `O=C(N/N=C/[C@H](O)[C@@H](O)[C@@H](O)[C@H](O)CO)c1ccc(NC(=O)c2cccnc2)cc1`, the growth is 110% in test [1]; 106% in [2]; 103% in test [3]; 113% in test [4]; 108% in test [5]; 111% in test [6]. In addition, the growth in [7] was 96.2%; in test [8], 102%; in test [9], 113%; in [10], 110%; in test [11] it was 119%; in [12] it was 110%. Also, the growth is 108% in [13]; 100% in [14]; 121% in test [15]; 103% in test [16]; 102% in test [17]; 106% in test [18]. Also, the growth was 102% in [19] and 114% in [20].

Turning to `CCCCCCn1c(-c2ccc(C(=O)O/N=C(\N)c3ccc4c(c3)OCO4)cc2)nc(-c2ccccc2)c1-c1ccccc1`, the growth was -30.8% (active) in test [1]; 64.6% in test [2]; 73.9% in test [3]; 64.8% in test [4]; 4.23% (active) in [5]; -57.5% (active) in test [6]. Further, the growth was -58.9% (active) in test [7]; -25.3% (active) in test [8]; -65.9% (active) in test [9]; 35.7% in test [10]; 0.0183% (active) in test [11]; -29.7% (active) in [12]. The growth in test [13] was 28.1%; in test [14], 26.3%; in [15] it was -27.2% (active); in test [16], 41.1%; in test [17], 30.6%; in test [18] it was -30.2% (active). In addition, the growth in test [19] was 62%; in test [20], 56.2%.

In the case of `Cc1ccc2sc3c(NCCN)nc4ccccc4c3c(=O)c2c1`, the growth in test [1] was 81.1%; in test [2], 93.2%; in test [3], 81.5%; in [4], 80.6%; in test [5], -17.1% (active); in test [6] it was 50.7%. The growth in [7] was 85%; in test [8], 73.3%; in [9] it was 87.7%; in test [10], -21.7% (active); in test [11], 64.1%; in test [12] it was 0.362% (active). Further, the growth in test [13] is 102%; in test [14] it was 41.7%; in [15], 89.8%; in [16] it was 74.5%; in test [17] it was 105%; in test [18] it was 70.8%. The growth in test [19] was 108%; in [20] it was 86.7%.

Regarding `CCCCOc1ccc(/C=N/NC(N)=S)cc1`, the growth was 87.6% in test [1]; 68.9% in [2]; 94.9% in [3]; 116% in test [4]; 96.5% in test [5]; 68.2% in test [6]. Moreover, the growth in test [7] was 8.46% (active); in test [8] it was 91.4%; in [9], 68.3%; in test [10], 85%; in test [11], 95.6%; in test [12], 65%. Moreover, the growth in [13] is 90.2%; in test [14] it was 55.7%; in [15], 85.7%; in test [16] it was 88.7%; in test [17], 96.9%; in [18], 78.9%. In addition, the growth in test [19] is 78.4%; in test [20], 78%.
